Holding throughout (experiment): PBM; 200 nM protein, PBS
Holding throughout (details): dsDNA, one strand shown

The target in assay [1] is HESX1 (Homo sapiens, UniProt Q9UBX0 95-180, R165K).
For assay [2], the target named is HOXB4 (Homo sapiens, UniProt P17483 148-234).
In assay [3] the target is SHOX (Homo sapiens, UniProt O15266 103-189).
In assay [4] the target is HESX1 (Homo sapiens, UniProt Q9UBX0 95-180).
For assay [5], the target named is HOXA4 (Homo sapiens, UniProt Q00056 201-287, R217L).
The target in assay [6] is HOXB4 (Homo sapiens, UniProt P17483 148-234, V174I).
The target in assay [7] is ALX1 (Homo sapiens, UniProt Q15699 118-204, L144V).
Assay [8] addresses ALX3 (Homo sapiens, UniProt O95076 139-225, N203Q).
Assay [9] concerns the target SHOX (Homo sapiens, UniProt O15266 103-189, R173C).
The target in assay [10] is ALX1 (Homo sapiens, UniProt Q15699 118-204, L144R).
Assay [11] addresses ALX3 (Homo sapiens, UniProt O95076 139-225).
Assay [12] deals with PROP1 (Homo sapiens, UniProt O75360 56-141).
Assay [13] has as its target HESX1 (Homo sapiens, UniProt Q9UBX0 95-180, R109Q).
For assay [14], the target named is PROP1 (Homo sapiens, UniProt O75360 56-141, R99H).
Assay [15] has as its target ALX3 (Homo sapiens, UniProt O95076 139-225, L168Q).
Assay [16] concerns the target HESX1 (Homo sapiens, UniProt Q9UBX0 95-180, P111T).
Assay [17] deals with ALX3 (Homo sapiens, UniProt O95076 139-225, L168V).
Assay [18] deals with PROP1 (Homo sapiens, UniProt O75360 56-141, F88S).
Assay [19] concerns the target HESX1 (Homo sapiens, UniProt Q9UBX0 95-180, F115L).
The target of assay [20] is ALX3 (Homo sapiens, UniProt O95076 139-225, N203S).
Sequence of ALX3 (Homo sapiens, UniProt O95076 139-225, N203S) (O95076 139-225 N203S): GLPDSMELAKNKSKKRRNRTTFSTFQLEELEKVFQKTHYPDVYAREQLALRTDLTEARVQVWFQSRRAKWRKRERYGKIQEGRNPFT

Sequence of HOXB4 (Homo sapiens, UniProt P17483 148-234, V174I) (P17483 148-234 V174I): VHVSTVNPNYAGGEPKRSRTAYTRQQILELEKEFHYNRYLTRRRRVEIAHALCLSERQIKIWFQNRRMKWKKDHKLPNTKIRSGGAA
Sequence of SHOX (Homo sapiens, UniProt O15266 103-189, R173C) (O15266 103-189 R173C): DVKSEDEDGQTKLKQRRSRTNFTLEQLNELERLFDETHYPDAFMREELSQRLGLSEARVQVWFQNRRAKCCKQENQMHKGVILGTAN
Sequence of SHOX (Homo sapiens, UniProt O15266 103-189) (O15266 103-189): as the sequence (O15266 103-189 R173C) above, with C71R counted along it
Sequence of HESX1 (Homo sapiens, UniProt Q9UBX0 95-180, P111T) (Q9UBX0 95-180 P111T): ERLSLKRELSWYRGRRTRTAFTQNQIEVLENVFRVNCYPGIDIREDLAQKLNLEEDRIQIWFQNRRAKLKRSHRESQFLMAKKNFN
Sequence of ALX1 (Homo sapiens, UniProt Q15699 118-204, L144V) (Q15699 118-204 L144V): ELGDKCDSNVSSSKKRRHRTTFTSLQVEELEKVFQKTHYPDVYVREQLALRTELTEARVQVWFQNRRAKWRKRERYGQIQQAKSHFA
Sequence of HESX1 (Homo sapiens, UniProt Q9UBX0 95-180, R109Q) (Q9UBX0 95-180 R109Q): as the sequence (Q9UBX0 95-180 P111T) above, with R15Q, T17P counted along it
Sequence of ALX1 (Homo sapiens, UniProt Q15699 118-204, L144R) (Q15699 118-204 L144R): as the sequence (Q15699 118-204 L144V) above, with V27R counted along it
Sequence of HESX1 (Homo sapiens, UniProt Q9UBX0 95-180, R165K) (Q9UBX0 95-180 R165K): as the sequence (Q9UBX0 95-180 P111T) above, with T17P, R71K counted along it
Sequence of PROP1 (Homo sapiens, UniProt O75360 56-141) (O75360 56-141): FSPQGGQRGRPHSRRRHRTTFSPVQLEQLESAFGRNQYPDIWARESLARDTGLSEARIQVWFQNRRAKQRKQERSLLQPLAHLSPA
Sequence of ALX3 (Homo sapiens, UniProt O95076 139-225, L168V) (O95076 139-225 L168V): as the sequence (O95076 139-225 N203S) above, with L30V, S65N counted along it
Sequence of HESX1 (Homo sapiens, UniProt Q9UBX0 95-180, F115L) (Q9UBX0 95-180 F115L): as the sequence (Q9UBX0 95-180 P111T) above, with T17P, F21L counted along it
Sequence of PROP1 (Homo sapiens, UniProt O75360 56-141, R99H) (O75360 56-141 R99H): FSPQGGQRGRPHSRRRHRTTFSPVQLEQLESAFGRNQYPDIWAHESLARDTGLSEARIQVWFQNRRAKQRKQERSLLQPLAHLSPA
Sequence of ALX3 (Homo sapiens, UniProt O95076 139-225) (O95076 139-225): as the sequence (O95076 139-225 N203S) above, with S65N counted along it
Sequence of ALX3 (Homo sapiens, UniProt O95076 139-225, N203Q) (O95076 139-225 N203Q): as the sequence (O95076 139-225 N203S) above, with S65Q counted along it
Sequence of HESX1 (Homo sapiens, UniProt Q9UBX0 95-180) (Q9UBX0 95-180): as the sequence (Q9UBX0 95-180 P111T) above, with T17P counted along it
Sequence of ALX3 (Homo sapiens, UniProt O95076 139-225, L168Q) (O95076 139-225 L168Q): as the sequence (O95076 139-225 N203S) above, with L30Q, S65N counted along it
Sequence of HOXB4 (Homo sapiens, UniProt P17483 148-234) (P17483 148-234): as the sequence (P17483 148-234 V174I) above, with I27V counted along it
Sequence of HOXA4 (Q00056 201-287 R217L): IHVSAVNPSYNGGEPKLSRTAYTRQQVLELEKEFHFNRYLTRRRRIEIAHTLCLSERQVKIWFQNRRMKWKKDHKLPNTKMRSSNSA
Sequence of PROP1 (Homo sapiens, UniProt O75360 56-141, F88S) (O75360 56-141 F88S): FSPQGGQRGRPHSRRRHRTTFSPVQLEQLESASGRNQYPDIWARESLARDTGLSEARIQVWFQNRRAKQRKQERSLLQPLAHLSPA

With AATAATTA, the binding signal in assay [1] is 13 upbm affinity estimate (log intensity, higher = more binding, comparable within an allelic series); in assay [2], 13.5 upbm affinity estimate (log intensity, higher = more binding, comparable within an allelic series); in assay [3], 12.1 upbm affinity estimate (log intensity, higher = more binding, comparable within an allelic series); in assay [4], 13 upbm affinity estimate (log intensity, higher = more binding, comparable within an allelic series); in assay [5], 12.7 upbm affinity estimate (log intensity, higher = more binding, comparable within an allelic series); in [6], 14.2 upbm affinity estimate (log intensity, higher = more binding, comparable within an allelic series). Also, the binding signal in [7] was 11.9 upbm affinity estimate (log intensity, higher = more binding, comparable within an allelic series); in assay [8], 8.63 upbm affinity estimate (log intensity, higher = more binding, comparable within an allelic series); in [9] it was 9.86 upbm affinity estimate (log intensity, higher = more binding, comparable within an allelic series); in [10], 11.7 upbm affinity estimate (log intensity, higher = more binding, comparable within an allelic series); in assay [11], 12.8 upbm affinity estimate (log intensity, higher = more binding, comparable within an allelic series); in assay [12], 11.8 upbm affinity estimate (log intensity, higher = more binding, comparable within an allelic series). For the same sequence, the binding signal is 9.38 upbm affinity estimate (log intensity, higher = more binding, comparable within an allelic series) in assay [13]; 11.6 upbm affinity estimate (log intensity, higher = more binding, comparable within an allelic series) in assay [14]; 10.9 upbm affinity estimate (log intensity, higher = more binding, comparable within an allelic series) in assay [15]; 11.5 upbm affinity estimate (log intensity, higher = more binding, comparable within an allelic series) in assay [16]; 10.6 upbm affinity estimate (log intensity, higher = more binding, comparable within an allelic series) in assay [17]; 7.89 upbm affinity estimate (log intensity, higher = more binding, comparable within an allelic series) in [18]. The binding signal in assay [19] is 8.2 upbm affinity estimate (log intensity, higher = more binding, comparable within an allelic series); in assay [20], 8.7 upbm affinity estimate (log intensity, higher = more binding, comparable within an allelic series).

Regarding ATAATTAT, the binding signal in assay [1] is 12.8 upbm affinity estimate (log intensity, higher = more binding, comparable within an allelic series); in [2], 13.7 upbm affinity estimate (log intensity, higher = more binding, comparable within an allelic series); in [3], 12.1 upbm affinity estimate (log intensity, higher = more binding, comparable within an allelic series); in [4], 12.8 upbm affinity estimate (log intensity, higher = more binding, comparable within an allelic series); in assay [5], 12.7 upbm affinity estimate (log intensity, higher = more binding, comparable within an allelic series); in assay [6], 14.5 upbm affinity estimate (log intensity, higher = more binding, comparable within an allelic series). The binding signal in [7] was 11.9 upbm affinity estimate (log intensity, higher = more binding, comparable within an allelic series); in assay [8], 8.72 upbm affinity estimate (log intensity, higher = more binding, comparable within an allelic series); in assay [9], 9.85 upbm affinity estimate (log intensity, higher = more binding, comparable within an allelic series); in [10], 11.6 upbm affinity estimate (log intensity, higher = more binding, comparable within an allelic series); in [11], 12.7 upbm affinity estimate (log intensity, higher = more binding, comparable within an allelic series); in [12] it was 11.8 upbm affinity estimate (log intensity, higher = more binding, comparable within an allelic series). The binding signal in [13] is 9.01 upbm affinity estimate (log intensity, higher = more binding, comparable within an allelic series); in [14] it was 11.5 upbm affinity estimate (log intensity, higher = more binding, comparable within an allelic series); in [15] it was 10.8 upbm affinity estimate (log intensity, higher = more binding, comparable within an allelic series); in assay [16], 11.2 upbm affinity estimate (log intensity, higher = more binding, comparable within an allelic series); in assay [17], 10.4 upbm affinity estimate (log intensity, higher = more binding, comparable within an allelic series); in assay [18], 8.04 upbm affinity estimate (log intensity, higher = more binding, comparable within an allelic series). Also, the binding signal in [19] is 7.94 upbm affinity estimate (log intensity, higher = more binding, comparable within an allelic series); in [20], 8.79 upbm affinity estimate (log intensity, higher = more binding, comparable within an allelic series).

ATAATTAC: the binding signal was 12.6 upbm affinity estimate (log intensity, higher = more binding, comparable within an allelic series) in assay [1]; 13.5 upbm affinity estimate (log intensity, higher = more binding, comparable within an allelic series) in assay [2]; 12 upbm affinity estimate (log intensity, higher = more binding, comparable within an allelic series) in assay [3]; 12.6 upbm affinity estimate (log intensity, higher = more binding, comparable within an allelic series) in assay [4]; 12.8 upbm affinity estimate (log intensity, higher = more binding, comparable within an allelic series) in assay [5]; 14.2 upbm affinity estimate (log intensity, higher = more binding, comparable within an allelic series) in assay [6]. For the same sequence, the binding signal in assay [7] was 11.8 upbm affinity estimate (log intensity, higher = more binding, comparable within an allelic series); in [8], 8.56 upbm affinity estimate (log intensity, higher = more binding, comparable within an allelic series); in [9], 9.76 upbm affinity estimate (log intensity, higher = more binding, comparable within an allelic series); in assay [10], 11.5 upbm affinity estimate (log intensity, higher = more binding, comparable within an allelic series); in assay [11], 12.5 upbm affinity estimate (log intensity, higher = more binding, comparable within an allelic series); in [12], 11.6 upbm affinity estimate (log intensity, higher = more binding, comparable within an allelic series). Further, the binding signal in assay [13] is 9.02 upbm affinity estimate (log intensity, higher = more binding, comparable within an allelic series); in assay [14], 11.4 upbm affinity estimate (log intensity, higher = more binding, comparable within an allelic series); in assay [15] it was 10.7 upbm affinity estimate (log intensity, higher = more binding, comparable within an allelic series); in assay [16], 11.1 upbm affinity estimate (log intensity, higher = more binding, comparable within an allelic series); in assay [17] it was 10.3 upbm affinity estimate (log intensity, higher = more binding, comparable within an allelic series); in [18], 7.95 upbm affinity estimate (log intensity, higher = more binding, comparable within an allelic series). Besides, the binding signal in [19] is 7.97 upbm affinity estimate (log intensity, higher = more binding, comparable within an allelic series); in [20], 8.66 upbm affinity estimate (log intensity, higher = more binding, comparable within an allelic series).

Take CATAATTA: the binding signal in assay [1] was 12.9 upbm affinity estimate (log intensity, higher = more binding, comparable within an allelic series); in assay [2], 13.6 upbm affinity estimate (log intensity, higher = more binding, comparable within an allelic series); in assay [3], 12.4 upbm affinity estimate (log intensity, higher = more binding, comparable within an allelic series); in [4], 12.9 upbm affinity estimate (log intensity, higher = more binding, comparable within an allelic series); in assay [5], 12.7 upbm affinity estimate (log intensity, higher = more binding, comparable within an allelic series); in [6], 14.4 upbm affinity estimate (log intensity, higher = more binding, comparable within an allelic series). The binding signal in [7] is 12 upbm affinity estimate (log intensity, higher = more binding, comparable within an allelic series); in assay [8], 8.61 upbm affinity estimate (log intensity, higher = more binding, comparable within an allelic series); in assay [9], 10 upbm affinity estimate (log intensity, higher = more binding, comparable within an allelic series); in assay [10] it was 11.6 upbm affinity estimate (log intensity, higher = more binding, comparable within an allelic series); in [11] it was 12.6 upbm affinity estimate (log intensity, higher = more binding, comparable within an allelic series); in [12], 11.8 upbm affinity estimate (log intensity, higher = more binding, comparable within an allelic series). For the same sequence, the binding signal in [13] was 9.21 upbm affinity estimate (log intensity, higher = more binding, comparable within an allelic series); in assay [14], 11.5 upbm affinity estimate (log intensity, higher = more binding, comparable within an allelic series); in assay [15], 10.8 upbm affinity estimate (log intensity, higher = more binding, comparable within an allelic series); in [16], 11.3 upbm affinity estimate (log intensity, higher = more binding, comparable within an allelic series); in assay [17], 10.4 upbm affinity estimate (log intensity, higher = more binding, comparable within an allelic series); in assay [18], 8.12 upbm affinity estimate (log intensity, higher = more binding, comparable within an allelic series). In addition, the binding signal in [19] is 7.94 upbm affinity estimate (log intensity, higher = more binding, comparable within an allelic series); in assay [20] it was 8.73 upbm affinity estimate (log intensity, higher = more binding, comparable within an allelic series).

Source of the values: article PMC11006913.
